From article PMC7862700, “An all-to-all approach to the identification of sequence-specific readers for epigenetic DNA modifications on cytosine”

What was measured:
Assay in all cases: DAPPL (digital affinity profiling via proximity ligation, sequencing); 10 mM Tris-HCl pH 7.5, 50 mM NaCl, 1 mM DTT, 4% glycerol, room temperature, 30 min; GST-TFs on glutathione beads, 16-mer random dsDNA library, 0.1% formaldehyde crosslink after washing; high values mean tight binding
ELF1 = ELF1 (Homo sapiens, UniProt P32519 1-619); details: protein: recombinant; tags: N-terminal GST; dsDNA, one strand shown
Sequence of ELF1 (P32519 whole entry, the tested form may be a part): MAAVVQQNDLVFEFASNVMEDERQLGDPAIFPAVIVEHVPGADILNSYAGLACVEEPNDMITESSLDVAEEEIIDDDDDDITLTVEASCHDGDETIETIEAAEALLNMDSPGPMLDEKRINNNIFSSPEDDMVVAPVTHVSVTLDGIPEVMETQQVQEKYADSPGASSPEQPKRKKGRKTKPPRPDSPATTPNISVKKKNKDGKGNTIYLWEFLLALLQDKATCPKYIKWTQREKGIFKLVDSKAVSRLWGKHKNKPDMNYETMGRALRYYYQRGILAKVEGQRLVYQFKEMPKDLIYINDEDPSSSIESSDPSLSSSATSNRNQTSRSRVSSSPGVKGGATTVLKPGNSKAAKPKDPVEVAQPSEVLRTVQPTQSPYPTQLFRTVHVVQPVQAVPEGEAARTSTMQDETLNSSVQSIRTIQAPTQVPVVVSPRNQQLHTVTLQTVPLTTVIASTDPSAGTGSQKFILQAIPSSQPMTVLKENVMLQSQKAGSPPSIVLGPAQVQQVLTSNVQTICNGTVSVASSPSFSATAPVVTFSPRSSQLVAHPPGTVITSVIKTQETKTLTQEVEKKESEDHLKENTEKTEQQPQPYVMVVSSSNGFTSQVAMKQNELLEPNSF
Method in brief: (§1)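 Pools were built from human transcription factors expressed in yeast as GST fusions, captured on glutathione beads and DNA-barcoded, along with a tag-only sample. Incubation with 200 nmole of a 16-mer random double-stranded DNA library lasted 30 min at room temperature in Tris/NaCl/DTT/glycerol buffer, and was followed by washing, 0.1% formaldehyde crosslinking, proximity ligation, PCR amplification and Illumina NextSeq500 sequencing. Binding signal is the quotient of each hexamer's read frequency for a factor and its frequency for the tag-only sample.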

ELK3 = molecular target: T1, ELK3 (Homo sapiens, UniProt P41970 1-407); details: protein: recombinant; tags: N-terminal GST; dsDNA, one strand shown
T1 sequence: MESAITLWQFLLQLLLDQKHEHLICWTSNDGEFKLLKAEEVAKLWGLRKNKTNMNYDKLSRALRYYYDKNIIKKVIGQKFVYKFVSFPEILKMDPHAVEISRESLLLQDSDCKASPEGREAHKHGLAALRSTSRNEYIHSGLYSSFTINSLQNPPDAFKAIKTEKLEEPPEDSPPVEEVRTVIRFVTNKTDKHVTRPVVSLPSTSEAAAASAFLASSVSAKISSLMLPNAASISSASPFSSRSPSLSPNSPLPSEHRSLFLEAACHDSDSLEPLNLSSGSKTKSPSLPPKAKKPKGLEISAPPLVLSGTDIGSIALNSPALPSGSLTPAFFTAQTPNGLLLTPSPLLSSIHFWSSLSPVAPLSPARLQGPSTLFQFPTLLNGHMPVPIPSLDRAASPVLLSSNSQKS
Method in brief: as §1

HSF1 = HSF1 (Homo sapiens, UniProt Q00613 1-529); details: protein: recombinant; tags: N-terminal GST; chain copies: 3; dsDNA, one strand shown
Sequence of HSF1 (Q00613 whole entry): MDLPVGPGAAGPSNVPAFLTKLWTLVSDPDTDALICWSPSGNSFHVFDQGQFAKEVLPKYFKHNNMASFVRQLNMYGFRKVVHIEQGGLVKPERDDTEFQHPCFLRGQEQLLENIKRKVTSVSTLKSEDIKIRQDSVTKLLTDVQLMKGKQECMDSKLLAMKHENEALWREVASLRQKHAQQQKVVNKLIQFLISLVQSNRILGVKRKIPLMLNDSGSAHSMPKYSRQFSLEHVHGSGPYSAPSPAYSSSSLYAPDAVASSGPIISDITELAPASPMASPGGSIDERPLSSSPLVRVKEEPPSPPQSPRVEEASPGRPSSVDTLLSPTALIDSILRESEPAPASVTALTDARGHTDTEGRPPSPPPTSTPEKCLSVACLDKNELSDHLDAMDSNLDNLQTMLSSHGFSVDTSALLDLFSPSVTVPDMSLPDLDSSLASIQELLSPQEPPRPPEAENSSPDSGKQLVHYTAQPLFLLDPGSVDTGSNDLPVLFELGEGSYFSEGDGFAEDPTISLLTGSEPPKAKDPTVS
Method in brief: as §1

ELK4 = molecular target: T2, ELK4 (Homo sapiens, UniProt P28324-2 1-405); details: protein: recombinant; tags: N-terminal GST; dsDNA, one strand shown
T2 sequence: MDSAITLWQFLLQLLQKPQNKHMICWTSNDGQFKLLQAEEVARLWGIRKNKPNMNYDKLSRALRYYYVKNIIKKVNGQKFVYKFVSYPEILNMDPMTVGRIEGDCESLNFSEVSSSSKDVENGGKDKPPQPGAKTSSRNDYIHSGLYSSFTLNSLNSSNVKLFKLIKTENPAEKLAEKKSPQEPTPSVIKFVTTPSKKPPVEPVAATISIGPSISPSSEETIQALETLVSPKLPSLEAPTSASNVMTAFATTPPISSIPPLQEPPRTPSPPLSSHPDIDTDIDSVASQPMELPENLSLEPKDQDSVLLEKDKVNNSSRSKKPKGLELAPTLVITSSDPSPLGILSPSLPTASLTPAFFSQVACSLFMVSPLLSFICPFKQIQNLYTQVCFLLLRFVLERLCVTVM
Method in brief: as §1

ELF3 = molecular target: T3, ELF3 (Homo sapiens, UniProt P78545 1-371); details: protein: recombinant; tags: N-terminal GST; dsDNA, one strand shown
T3 sequence: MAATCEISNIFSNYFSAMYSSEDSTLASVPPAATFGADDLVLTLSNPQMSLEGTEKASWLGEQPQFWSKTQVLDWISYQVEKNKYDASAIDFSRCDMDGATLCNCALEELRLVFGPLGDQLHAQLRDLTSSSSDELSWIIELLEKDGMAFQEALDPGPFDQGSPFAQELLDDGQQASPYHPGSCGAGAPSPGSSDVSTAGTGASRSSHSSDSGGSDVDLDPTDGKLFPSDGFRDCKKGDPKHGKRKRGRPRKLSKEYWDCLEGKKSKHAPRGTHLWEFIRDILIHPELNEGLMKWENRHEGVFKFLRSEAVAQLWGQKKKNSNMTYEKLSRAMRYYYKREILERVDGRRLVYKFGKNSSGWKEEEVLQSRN
Method in brief: as §1

CRX = CRX (Homo sapiens, UniProt O43186 1-299); details: protein: recombinant; tags: N-terminal GST; dsDNA, one strand shown
Sequence of CRX (O43186 whole entry): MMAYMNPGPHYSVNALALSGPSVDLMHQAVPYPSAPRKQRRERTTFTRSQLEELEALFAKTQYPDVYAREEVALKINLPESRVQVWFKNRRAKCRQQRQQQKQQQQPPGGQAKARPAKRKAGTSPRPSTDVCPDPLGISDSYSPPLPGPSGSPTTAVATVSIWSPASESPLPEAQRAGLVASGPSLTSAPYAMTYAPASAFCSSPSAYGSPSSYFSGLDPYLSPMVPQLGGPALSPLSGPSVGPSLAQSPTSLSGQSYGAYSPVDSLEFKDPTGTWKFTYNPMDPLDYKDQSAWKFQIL
Method in brief: as §1

ERF = molecular target: T4, ERF (Homo sapiens, UniProt P50548 1-548); details: protein: recombinant; tags: N-terminal GST; dsDNA, one strand shown
T4 sequence: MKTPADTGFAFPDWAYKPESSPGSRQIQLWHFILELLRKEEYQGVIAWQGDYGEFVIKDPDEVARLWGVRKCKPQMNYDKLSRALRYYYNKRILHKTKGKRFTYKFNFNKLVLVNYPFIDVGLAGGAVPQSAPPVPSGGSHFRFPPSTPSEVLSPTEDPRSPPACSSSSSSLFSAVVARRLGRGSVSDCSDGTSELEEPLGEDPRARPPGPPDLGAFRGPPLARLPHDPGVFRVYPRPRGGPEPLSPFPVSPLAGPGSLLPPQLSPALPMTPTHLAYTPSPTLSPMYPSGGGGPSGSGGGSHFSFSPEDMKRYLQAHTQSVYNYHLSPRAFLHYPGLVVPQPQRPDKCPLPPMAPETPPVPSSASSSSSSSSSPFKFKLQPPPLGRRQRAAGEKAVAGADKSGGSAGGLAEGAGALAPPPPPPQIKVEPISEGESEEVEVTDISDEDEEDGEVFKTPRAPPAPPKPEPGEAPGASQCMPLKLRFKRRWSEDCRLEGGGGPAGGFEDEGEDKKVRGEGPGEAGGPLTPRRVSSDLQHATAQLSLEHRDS
Method in brief: as §1

ETV3L = molecular target: T5, ETV3L (Homo sapiens, UniProt Q6ZN32 1-361); details: protein: recombinant; tags: N-terminal GST; dsDNA, one strand shown
T5 sequence: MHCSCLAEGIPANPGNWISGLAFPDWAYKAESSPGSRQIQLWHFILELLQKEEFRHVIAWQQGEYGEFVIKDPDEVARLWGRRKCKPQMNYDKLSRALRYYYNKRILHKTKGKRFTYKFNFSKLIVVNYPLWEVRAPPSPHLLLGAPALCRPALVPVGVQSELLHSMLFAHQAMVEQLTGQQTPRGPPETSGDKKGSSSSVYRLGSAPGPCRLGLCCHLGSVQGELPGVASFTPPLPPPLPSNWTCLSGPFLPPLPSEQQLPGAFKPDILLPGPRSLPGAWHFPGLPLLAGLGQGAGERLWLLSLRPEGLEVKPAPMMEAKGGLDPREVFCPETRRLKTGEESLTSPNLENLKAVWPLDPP
Method in brief: as §1

ETV7 = molecular target: T6, ETV7 (Homo sapiens, UniProt Q9Y603 1-341); details: protein: recombinant; tags: N-terminal GST; dsDNA, one strand shown
T6 sequence: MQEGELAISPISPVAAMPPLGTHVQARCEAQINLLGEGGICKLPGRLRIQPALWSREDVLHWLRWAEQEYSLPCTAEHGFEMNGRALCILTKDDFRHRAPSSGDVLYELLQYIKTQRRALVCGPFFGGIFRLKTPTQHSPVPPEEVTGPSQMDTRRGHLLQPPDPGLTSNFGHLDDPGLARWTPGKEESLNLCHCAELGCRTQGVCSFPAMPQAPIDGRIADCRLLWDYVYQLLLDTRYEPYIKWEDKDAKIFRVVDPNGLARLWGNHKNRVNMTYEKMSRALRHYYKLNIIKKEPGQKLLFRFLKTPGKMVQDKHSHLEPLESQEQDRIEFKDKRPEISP
Method in brief: as §1

SPIB = SPIB (Homo sapiens, UniProt Q01892 1-262); details: protein: recombinant; tags: N-terminal GST; dsDNA, one strand shown
Sequence of SPIB (Q01892 whole entry): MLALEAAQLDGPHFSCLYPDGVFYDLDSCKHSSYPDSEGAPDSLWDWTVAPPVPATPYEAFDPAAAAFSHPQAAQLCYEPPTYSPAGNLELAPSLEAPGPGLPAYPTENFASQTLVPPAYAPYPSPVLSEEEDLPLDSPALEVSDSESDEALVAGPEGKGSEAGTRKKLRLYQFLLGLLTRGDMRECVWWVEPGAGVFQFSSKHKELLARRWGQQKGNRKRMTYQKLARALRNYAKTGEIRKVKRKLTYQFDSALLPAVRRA
Method in brief: as §1

ELF4 = ELF4 (Homo sapiens, UniProt Q99607 1-663); details: protein: recombinant; tags: N-terminal GST; dsDNA, one strand shown
Sequence of ELF4 (Q99607 whole entry): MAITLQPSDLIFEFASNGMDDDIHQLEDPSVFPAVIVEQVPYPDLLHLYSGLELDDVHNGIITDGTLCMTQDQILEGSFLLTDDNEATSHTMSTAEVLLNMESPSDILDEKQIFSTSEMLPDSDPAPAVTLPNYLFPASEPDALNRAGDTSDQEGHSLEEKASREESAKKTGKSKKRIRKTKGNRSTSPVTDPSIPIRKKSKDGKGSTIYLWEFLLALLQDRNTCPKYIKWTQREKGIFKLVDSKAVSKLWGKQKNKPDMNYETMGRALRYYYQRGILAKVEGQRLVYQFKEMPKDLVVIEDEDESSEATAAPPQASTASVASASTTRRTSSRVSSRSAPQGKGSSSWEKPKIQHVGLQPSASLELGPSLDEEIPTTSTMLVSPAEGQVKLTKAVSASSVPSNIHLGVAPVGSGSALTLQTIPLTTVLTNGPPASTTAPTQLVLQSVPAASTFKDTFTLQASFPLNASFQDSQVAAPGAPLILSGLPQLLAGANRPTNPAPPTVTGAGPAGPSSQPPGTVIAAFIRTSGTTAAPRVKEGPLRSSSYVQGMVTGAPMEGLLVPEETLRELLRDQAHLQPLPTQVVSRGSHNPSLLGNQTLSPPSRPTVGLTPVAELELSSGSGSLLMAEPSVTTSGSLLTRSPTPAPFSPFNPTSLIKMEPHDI
Method in brief: as §1

ETV2 = molecular target: T7, ETV2 (Homo sapiens, UniProt O00321 1-342); details: protein: recombinant; tags: N-terminal GST; dsDNA, one strand shown
T7 sequence: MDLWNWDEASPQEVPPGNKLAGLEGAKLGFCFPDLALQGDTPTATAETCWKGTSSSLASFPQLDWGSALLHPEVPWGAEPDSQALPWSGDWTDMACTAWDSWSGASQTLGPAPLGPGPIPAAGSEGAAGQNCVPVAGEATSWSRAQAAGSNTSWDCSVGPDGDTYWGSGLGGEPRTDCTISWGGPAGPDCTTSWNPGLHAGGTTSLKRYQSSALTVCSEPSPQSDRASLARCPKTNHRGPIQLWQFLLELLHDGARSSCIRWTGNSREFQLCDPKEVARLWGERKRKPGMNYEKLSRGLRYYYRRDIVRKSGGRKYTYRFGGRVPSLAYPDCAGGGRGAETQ
Method in brief: as §1

ETV6 = ETV6 (Homo sapiens, UniProt P41212 1-452); details: protein: recombinant; tags: N-terminal GST; dsDNA, one strand shown
Sequence of ETV6 (P41212 whole entry): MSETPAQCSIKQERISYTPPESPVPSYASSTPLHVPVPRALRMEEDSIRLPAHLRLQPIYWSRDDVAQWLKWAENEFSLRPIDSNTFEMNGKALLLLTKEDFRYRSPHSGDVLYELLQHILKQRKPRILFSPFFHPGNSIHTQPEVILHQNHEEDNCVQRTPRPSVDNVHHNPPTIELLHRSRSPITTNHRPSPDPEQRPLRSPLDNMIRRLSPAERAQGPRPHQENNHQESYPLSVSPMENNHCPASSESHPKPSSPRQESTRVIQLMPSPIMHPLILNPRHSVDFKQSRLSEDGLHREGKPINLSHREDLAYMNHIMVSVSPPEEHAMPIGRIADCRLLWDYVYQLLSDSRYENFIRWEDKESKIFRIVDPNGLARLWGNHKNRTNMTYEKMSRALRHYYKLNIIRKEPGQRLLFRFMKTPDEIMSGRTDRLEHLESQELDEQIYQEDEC
Method in brief: as §1

SPIC = molecular target: T8, SPIC (Homo sapiens, UniProt Q8N5J4 1-248); details: protein: recombinant; tags: N-terminal GST; dsDNA, one strand shown
T8 sequence: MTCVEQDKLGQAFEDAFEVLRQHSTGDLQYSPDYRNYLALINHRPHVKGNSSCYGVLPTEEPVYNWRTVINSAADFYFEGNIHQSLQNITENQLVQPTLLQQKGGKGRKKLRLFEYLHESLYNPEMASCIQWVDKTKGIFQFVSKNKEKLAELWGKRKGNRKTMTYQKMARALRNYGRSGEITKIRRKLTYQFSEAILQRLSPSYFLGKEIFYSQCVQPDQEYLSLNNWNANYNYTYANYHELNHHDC
Method in brief: as §1

Sequence: GATCAT
- binding signal (ELF1): 1.01 fold enrichment (6-mer frequency, TF over GST control)
- binding signal (ELK3): 1.1 fold enrichment (6-mer frequency, TF over GST control)
- binding signal (HSF1): 1.3 fold enrichment (6-mer frequency, TF over GST control)
- binding signal (ELK4): 1.07 fold enrichment (6-mer frequency, TF over GST control)
- binding signal (ELF3): 1.05 fold enrichment (6-mer frequency, TF over GST control)
- binding signal (CRX): 1.48 fold enrichment (6-mer frequency, TF over GST control)
- binding signal (ERF): 1.09 fold enrichment (6-mer frequency, TF over GST control)
- binding signal (ETV3L): 1 fold enrichment (6-mer frequency, TF over GST control)
- binding signal (ETV7): 1.04 fold enrichment (6-mer frequency, TF over GST control)

Sequence: AGAAGA
- binding signal (HSF1): 1.68 fold enrichment (6-mer frequency, TF over GST control)
- binding signal (ELK4): 1.05 fold enrichment (6-mer frequency, TF over GST control)
- binding signal (ELF3): 1.03 fold enrichment (6-mer frequency, TF over GST control)
- binding signal (CRX): 1.14 fold enrichment (6-mer frequency, TF over GST control)
- binding signal (ETV7): 1.01 fold enrichment (6-mer frequency, TF over GST control)

Sequence: GATAAA
- binding signal (SPIB): 1.04 fold enrichment (6-mer frequency, TF over GST control)
- binding signal (HSF1): 1.21 fold enrichment (6-mer frequency, TF over GST control)
- binding signal (ELF4): 1.01 fold enrichment (6-mer frequency, TF over GST control)
- binding signal (ELK4): 1.02 fold enrichment (6-mer frequency, TF over GST control)
- binding signal (ETV2): 1.12 fold enrichment (6-mer frequency, TF over GST control)
- binding signal (CRX): 1.55 fold enrichment (6-mer frequency, TF over GST control)
- binding signal (ETV6): 1 fold enrichment (6-mer frequency, TF over GST control)

Sequence: ATCGCG
- binding signal (HSF1): 1.09 fold enrichment (6-mer frequency, TF over GST control)
- binding signal (ELF4): 1 fold enrichment (6-mer frequency, TF over GST control)
- binding signal (ELK4): 1 fold enrichment (6-mer frequency, TF over GST control)
- binding signal (ETV7): 1.05 fold enrichment (6-mer frequency, TF over GST control)

Sequence: CCAGCA
- binding signal (ELK3): 1 fold enrichment (6-mer frequency, TF over GST control)
- binding signal (HSF1): 1.21 fold enrichment (6-mer frequency, TF over GST control)
- binding signal (SPIC): 1.1 fold enrichment (6-mer frequency, TF over GST control)
- binding signal (ELF3): 1.06 fold enrichment (6-mer frequency, TF over GST control)
